PubChem BioAssay (NCI)
Compounds without any hit were thinned out: in the full panel of roughly 83,000, 20% have a hit.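 Compound tested at a single concentration for 48 hours in 96-well plates; a percent growth value below 10 was scored as active.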 The source made the active and inactive calls.

What was measured:
Assay in all cases: NCI-60 one-dose screen, 48 h (100 = growth as untreated, 0 = no growth, -100 = all killed)
Settings in all cases: 10 µM unless noted
SR leukemia = tested on: SR leukemia
RPMI-8226 leukemia = tested on: RPMI-8226 leukemia
OVCAR-8 ovarian = tested on: OVCAR-8 ovarian
OVCAR-5 ovarian = tested on: OVCAR-5 ovarian
OVCAR-4 ovarian = tested on: OVCAR-4 ovarian
SK-OV-3 ovarian = tested on: SK-OV-3 ovarian
IGROV1 ovarian = tested on: IGROV1 ovarian
OVCAR-3 ovarian = tested on: OVCAR-3 ovarian
HS 578T breast = tested on: HS 578T breast
NCI/ADR-RES ovarian = tested on: NCI/ADR-RES ovarian

Measured: growth

O=c1c(F)cn(Cc2ccccc2CCl)c(=O)n1Cc1ccccc1CCl
active: SR leukemia -57.5% | RPMI-8226 leukemia -48.6% | OVCAR-8 ovarian -20.3% | OVCAR-5 ovarian -76.8% | OVCAR-4 ovarian -15.3% | IGROV1 ovarian -37.3% | OVCAR-3 ovarian -44.6% | HS 578T breast -3.05% | NCI/ADR-RES ovarian -9.91%
inactive: SK-OV-3 ovarian 10.3%

COc1ccc(CCNc2nc3c(c(=O)n(Cc4ccc(Br)cc4)c(=O)n3C)n2C)cc1OC
inactive: SR leukemia 98.9% | RPMI-8226 leukemia 78.5% | OVCAR-8 ovarian 90.5% | OVCAR-5 ovarian 94% | OVCAR-4 ovarian 80.1% | SK-OV-3 ovarian 94.9% | IGROV1 ovarian 83.2% | OVCAR-3 ovarian 98.4% | HS 578T breast 91.1% | NCI/ADR-RES ovarian 82.9%

O=C(Nc1ccccc1Cl)c1ccc(NC2=C(Cl)C(=O)N(C3CCCCC3)C2=O)cc1
active: SR leukemia -22.2% [30 µM] | HS 578T breast -0.344% [30 µM]
inactive: RPMI-8226 leukemia 23.6% [30 µM] | OVCAR-8 ovarian 28.9% [30 µM] | OVCAR-5 ovarian 109% [30 µM] | OVCAR-4 ovarian 68.9% [30 µM] | SK-OV-3 ovarian 109% [30 µM] | IGROV1 ovarian 78.2% [30 µM] | OVCAR-3 ovarian 15.9% [30 µM] | NCI/ADR-RES ovarian 78.4% [30 µM]

O=C1/C(=C/c2ccc(OCCCOc3ccc(Cl)cc3)cc2)N=C2SCCCN12
inactive: SR leukemia 67.5% | RPMI-8226 leukemia 45.6% | OVCAR-8 ovarian 65.9% | OVCAR-5 ovarian 102% | OVCAR-4 ovarian 49.2% | SK-OV-3 ovarian 105% | IGROV1 ovarian 97.8% | OVCAR-3 ovarian 71.3% | HS 578T breast 107% | NCI/ADR-RES ovarian 67.4%

O=C1OC(c2ccccc2)C(O)=C1c1ccccc1 (stereo not given)
inactive: SR leukemia 109% | RPMI-8226 leukemia 96.5% | OVCAR-8 ovarian 100% | OVCAR-5 ovarian 99.2% | OVCAR-4 ovarian 121% | SK-OV-3 ovarian 115% | IGROV1 ovarian 111% | OVCAR-3 ovarian 102% | HS 578T breast 110% | NCI/ADR-RES ovarian 116%

COC[C@H](C)n1c(C2CCOCC2)nc2cnc3cc(-c4c(C)noc4C)c(OC)cc3c21
inactive: SR leukemia 33.5% | RPMI-8226 leukemia 24% | OVCAR-8 ovarian 49.6% | OVCAR-5 ovarian 79.9% | OVCAR-4 ovarian 54.7% | IGROV1 ovarian 66.5% | OVCAR-3 ovarian 49.8% | HS 578T breast 12.6% | NCI/ADR-RES ovarian 54.2%
active: SK-OV-3 ovarian 7.03%

CCCn1c(=O)[nH]c(N)c([C@H]2c3ccccc3Oc3[nH]c(=O)n(CCC)c(=O)c32)c1=O
inactive: RPMI-8226 leukemia 81.7% | OVCAR-8 ovarian 78.9% | OVCAR-5 ovarian 99.4% | OVCAR-4 ovarian 64.6% | SK-OV-3 ovarian 104% | IGROV1 ovarian 89% | OVCAR-3 ovarian 13.8% | HS 578T breast 92.8% | NCI/ADR-RES ovarian 94.8%
active: SR leukemia 4.41%

CCN(CC)CCCCNc1c2ccc(Cl)cc2nc2ccc(OC)cc12
active: SR leukemia -19% | RPMI-8226 leukemia -33.9% | OVCAR-8 ovarian 5.44% | OVCAR-5 ovarian -12.2% | OVCAR-4 ovarian -50.2% | SK-OV-3 ovarian 7.93% | IGROV1 ovarian 3.67% | OVCAR-3 ovarian -25.8% | HS 578T breast -23.2% | NCI/ADR-RES ovarian 4.68%

CC1=C[C@H]2c3c(c(O)c(O)c4oc(-c5ccccc5)cc(=O)c34)[C@H](c3cc(O)c(O)c4oc(-c5ccccc5)cc(=O)c34)[C@H]2C(C)(C)C1
active: SR leukemia 0.0772% | RPMI-8226 leukemia 7.2% | OVCAR-8 ovarian 8.73% | SK-OV-3 ovarian -3.99% | IGROV1 ovarian -31.1% | OVCAR-3 ovarian 7.79% | HS 578T breast 5.98%
inactive: OVCAR-5 ovarian 20% | OVCAR-4 ovarian 10.4% | NCI/ADR-RES ovarian 17.5%

Cc1ccc(-c2onc3c(=O)[nH]nc(-c4ccccc4)c23)cc1
inactive: SR leukemia 28% | RPMI-8226 leukemia 17.9% | OVCAR-8 ovarian 36.7% | OVCAR-5 ovarian 62.3% | OVCAR-4 ovarian 67.3% | SK-OV-3 ovarian 14.9% | IGROV1 ovarian 52.4% | HS 578T breast 16.7% | NCI/ADR-RES ovarian 25.2%
active: OVCAR-3 ovarian 7.2%

O=C(/C=C/c1ccc(C(F)(F)F)cc1)Nc1ccc(C=C2c3ccccc3C(=O)c3ccccc32)cc1
inactive: SR leukemia 18.6% | RPMI-8226 leukemia 10.4% | OVCAR-8 ovarian 55.7% | OVCAR-5 ovarian 84.2% | OVCAR-4 ovarian 47.5% | SK-OV-3 ovarian 77.9% | IGROV1 ovarian 111% | OVCAR-3 ovarian 44.1% | HS 578T breast 78.5% | NCI/ADR-RES ovarian 60%

COc1ccc(C2Nc3c(c(C(C)(C)C)nn3-c3ccccc3)C(=O)CS2)cc1 (stereo not given)
inactive: SR leukemia 87% | RPMI-8226 leukemia 82.7% | OVCAR-8 ovarian 98.4% | OVCAR-5 ovarian 108% | OVCAR-4 ovarian 114% | SK-OV-3 ovarian 106% | IGROV1 ovarian 84.3% | OVCAR-3 ovarian 101% | HS 578T breast 118% | NCI/ADR-RES ovarian 94.8%

Oc1cccc(-c2nc(N3CCOCC3)c3c4c(sc3n2)CCCC4)c1
inactive: SR leukemia 70.3% | RPMI-8226 leukemia 61% | OVCAR-8 ovarian 51.9% | OVCAR-5 ovarian 82.7% | OVCAR-4 ovarian 45.9% | SK-OV-3 ovarian 30.6% | OVCAR-3 ovarian 56.9% | HS 578T breast 10.2% | NCI/ADR-RES ovarian 52.1%
active: IGROV1 ovarian 3.92%

COc1cc2c(cc1-c1c(C)noc1C)ncc1nc(-c3ccccn3)n([C@H](C)COC(F)F)c12
active: RPMI-8226 leukemia 8.62% | SK-OV-3 ovarian 9.97% | HS 578T breast 3.88%
inactive: SR leukemia 27.8% | OVCAR-8 ovarian 35.1% | OVCAR-5 ovarian 76.6% | OVCAR-4 ovarian 52.6% | IGROV1 ovarian 52.6% | OVCAR-3 ovarian 47.4% | NCI/ADR-RES ovarian 33.6%

CN(Cc1cc(Cl)cc(Cl)c1O)Cc1cc(Cl)cc(Cl)c1O
inactive: SR leukemia 62.6% | RPMI-8226 leukemia 70.7% | OVCAR-8 ovarian 63.6% | OVCAR-5 ovarian 89.8% | OVCAR-4 ovarian 40.2% | SK-OV-3 ovarian 78.3% | IGROV1 ovarian 54.2% | OVCAR-3 ovarian 49.1% | HS 578T breast 92.8% | NCI/ADR-RES ovarian 62.4%

NC(=O)c1cc(Br)ccc1NC(=O)/C=C/c1ccccc1
active: SR leukemia -10.1% | OVCAR-3 ovarian -12.2%
inactive: RPMI-8226 leukemia 24.4% | OVCAR-8 ovarian 54.4% | OVCAR-5 ovarian 49.9% | OVCAR-4 ovarian 35.8% | SK-OV-3 ovarian 31.1% | IGROV1 ovarian 86.6% | HS 578T breast 16.3% | NCI/ADR-RES ovarian 11%

CSc1ccc(-c2ccccc(=O)c2O)cc1
active: SR leukemia 5.18% | NCI/ADR-RES ovarian 5.46%
inactive: RPMI-8226 leukemia 10.1% | OVCAR-8 ovarian 14.6% | OVCAR-5 ovarian 52.9% | OVCAR-4 ovarian 32.5% | SK-OV-3 ovarian 11.8% | IGROV1 ovarian 12.7% | OVCAR-3 ovarian 25.1% | HS 578T breast 56.4%

COc1ccc(-c2nc3cc(C(=O)Nc4cc(OC)c(OC)c(OC)c4)ccc3n2C2CCCCC2)cc1
inactive: SR leukemia 57.5% | RPMI-8226 leukemia 91.7% | OVCAR-8 ovarian 96.6% | OVCAR-5 ovarian 98.1% | OVCAR-4 ovarian 109% | SK-OV-3 ovarian 104% | IGROV1 ovarian 96.5% | OVCAR-3 ovarian 101% | HS 578T breast 81.9% | NCI/ADR-RES ovarian 98.3%

COc1nc2c(c(=O)n1C)CN(Cc1ccccc1)C=N2
inactive: SR leukemia 98.7% | RPMI-8226 leukemia 86.6% | OVCAR-8 ovarian 96.7% | OVCAR-5 ovarian 105% | OVCAR-4 ovarian 116% | SK-OV-3 ovarian 87.3% | IGROV1 ovarian 93.7% | OVCAR-3 ovarian 105% | HS 578T breast 113% | NCI/ADR-RES ovarian 113%

O=C(O)COc1ccc(Cl)cc1C1CCCCC1
inactive: SR leukemia 95.4% | RPMI-8226 leukemia 102% | OVCAR-8 ovarian 103% | OVCAR-5 ovarian 107% | OVCAR-4 ovarian 109% | SK-OV-3 ovarian 107% | IGROV1 ovarian 117% | OVCAR-3 ovarian 115% | HS 578T breast 105% | NCI/ADR-RES ovarian 104%

Cc1nn(-c2ccc(F)cc2)c2ncnc(Nc3ccc(NC(=O)Nc4ccc(Cl)c(C(F)(F)F)c4)cc3)c12
inactive: SR leukemia 46.1% | RPMI-8226 leukemia 19.3% | OVCAR-8 ovarian 35.4% | OVCAR-5 ovarian 70.8% | OVCAR-4 ovarian 23.8% | SK-OV-3 ovarian 65.7% | IGROV1 ovarian 31% | HS 578T breast 31.3% | NCI/ADR-RES ovarian 38.2%
active: OVCAR-3 ovarian -4.21%

COc1cc(-c2nc3ccccc3[nH]2)ccc1OCc1nnc(-c2ccc(CC(C)C)cc2)o1
inactive: SR leukemia 80.2% | RPMI-8226 leukemia 83% | OVCAR-8 ovarian 92.2% | OVCAR-5 ovarian 114% | OVCAR-4 ovarian 90.9% | SK-OV-3 ovarian 99.1% | IGROV1 ovarian 92.3% | OVCAR-3 ovarian 95.2% | HS 578T breast 87.4% | NCI/ADR-RES ovarian 89.8%

Nc1nc2ccc3[nH]ncc3c2c2c1CCCC2
inactive: OVCAR-4 ovarian 16.2% | SK-OV-3 ovarian 16.6%
active: SR leukemia -16.6% | RPMI-8226 leukemia 6.83% | OVCAR-8 ovarian 7.6% | OVCAR-5 ovarian 8.24% | IGROV1 ovarian 8.21% | OVCAR-3 ovarian 5.2% | HS 578T breast -9.88% | NCI/ADR-RES ovarian 2.46%

COC(=O)c1ccc2oc(NC(=O)c3ccc(Nc4ccc([N+](=O)[O-])cc4C)c([N+](=O)[O-])c3)nc2c1
inactive: SR leukemia 111% | RPMI-8226 leukemia 108% | OVCAR-8 ovarian 104% | OVCAR-5 ovarian 109% | OVCAR-4 ovarian 100% | SK-OV-3 ovarian 102% | IGROV1 ovarian 104% | OVCAR-3 ovarian 105% | HS 578T breast 93.2% | NCI/ADR-RES ovarian 106%

O=C(CCl)Oc1ccc(-c2ccccc2)c(Br)c1
inactive: SR leukemia 96.9% | RPMI-8226 leukemia 106% | OVCAR-8 ovarian 103% | OVCAR-5 ovarian 107% | OVCAR-4 ovarian 105% | SK-OV-3 ovarian 104% | IGROV1 ovarian 112% | OVCAR-3 ovarian 108% | HS 578T breast 108% | NCI/ADR-RES ovarian 103%

Clc1ccc2nc3nc4ccc[nH]c4cc3c2c1
inactive: SR leukemia 39.6% | RPMI-8226 leukemia 65.5% | OVCAR-8 ovarian 87.4% | OVCAR-5 ovarian 127% | OVCAR-4 ovarian 49.2% | SK-OV-3 ovarian 98.1% | IGROV1 ovarian 52.9% | OVCAR-3 ovarian 83.1% | HS 578T breast 92.2% | NCI/ADR-RES ovarian 88.3%
